This passage reports Potency and activity change, negative = cytotoxicity results from PubChem BioAssay (NCATS).

Inconclusive results are not listed. Entries that show only a call come without a potency. Activity calls are given as the source filed them. The call rests on the fitted dose curve; in most records, active means well fitted cell-killing curve with a large enough effect; inconclusive means small, poorly fitted or top-dose-only effect, or effect the other way; inactive means flat fitted curve, though single readings scatter.

The subject of this test is PA-1. In words: Primary qHTS to identify gynecologic anti-cancer compounds using libraries of approved drugs and bioactive compounds (AID 1345084). Further: nearly all actives have a fitted effect of over 55% in size. Conditions: Gynecologic cancer cell panel viability, ATPlite luminescence, 48 h; series mostly up to 57.5 µM. The method, boiled down:
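In this quantitative HTS, cell killing is estimated from loss of ATP-dependent luciferase light. Cells see five compound concentrations over a 48 h exposure.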
(In general: Quantitative high-throughput screening tests each substance at several concentrations.)
Consider `C=C1CCC2C(C)(C)CCC[C@]2(C)[C@H]1CC/C(C)=C/C(=O)O` (stereo not given in full), for which the Potency entry was “inactive”. For the molecule `COCC1OC(OC(C)(C)C2CCC3(C)C=C(C4CCC5C4(C)CC(O)C4OC(C(C)(C)O)CCC45C)CCC3O2)C(NC(C)=O)C(O)C1O` (stereo not given), the Potency result was “inactive”. Consider `C=C1CCC2[C@](C)(CCC[C@]2(C)C(=O)O)[C@H]1CC/C(C)=C/C(=O)OC` (stereo not given in full), for which the Potency result was “inactive”.

As to `COC(=O)c1c(CC=C(C)C)c(OC2OC(CO)C(O)C(O)C2O)c2ccccc2c1OC1OC(CO)C(O)C(O)C1O` (stereo not given), the Potency entry was “inactive”. With `O=C(Cc1ccccc1)OC[C@H]1O[C@H](O[C@H]2O[C@H](CO)[C@@H](O)[C@H](O)[C@H]2O)[C@H](O)[C@@H](O)[C@@H]1O`, the Potency result was “inactive”. Take `CC1=C2C[C@H]3OC(=O)[C@H](O)[C@@]4(O)[C@@H](C)[C@@H](O)[C@H](O)C([C@@]2(C)[C@H](O)[C@@H](O)C1)[C@@]34C` (stereo not given in full): the Potency entry is “inactive”. Same read-out and setting: the entry for `CC1CC(=O)C2=C(O1)OC1(C)CCC3C(C)(C)C4OC4C(=O)C3(C)C1C2` (stereo not given) is “inactive”; for `COc1ccnc(CCc2nc3ncccc3[nH]2)c1` it is “inactive”. On the same count and under the same terms, in the case of `C/C(=C/CO)CC[C@H]1[C@]2(C)C[C@H](O)CC(C)(C)[C@H]2CC[C@]1(C)O` it was “inactive”. On the same count and under the same terms, the entry for `COc1c2c(c(C)c3c1C(=O)OC3)OC1(C)CC(O)C34OC(O)(CCC3(C)C1C2)OC4(C)C` (stereo not given) is “inactive”; for `COC(=O)[C@]1(Cc2ccc(O)c(CC=C(C)C)c2)OC(=O)C(O)=C1c1ccc(O)cc1` it is “inactive”. As for `COc1cnc(-c2ccc(Cn3c(CC(C)(C)C(=O)O)c(SC(C)(C)C)c4cc(OC[C@@H]5Cc6ccccc6N5C(C)=O)ccc43)cc2)nc1`, the Potency entry is “inactive”. As for `CCC(C)C(=O)O[C@H]1C[C@](C)(O)[C@]23OC(C)(C)[C@H](C[C@H](OC(=O)c4ccccc4)[C@]2(COC(C)=O)[C@H]1OC(=O)C(C)CC)[C@H]3OC(C)=O` (stereo not given in full), the Potency entry was “inactive”. The same measure, in the same setting: the entry for `CC1CC2(O)OC(=O)C3=C2C(CCC3)[C@@]12C[C@@H](c1ccoc1)OC2=O` (stereo not given in full) is “inactive”. Regarding `COc1cc(C(C)=O)ccc1O[C@@H]1O[C@H](CO)[C@@H](O)[C@H](O)[C@H]1O`, the Potency result was “inactive”. Same read-out and setting: the entry for `COC(=O)C1=COC(OC2OC(CO)C(O)C(O)C2O)C2C(C)C(OC(C)=O)C(OC(=O)c3ccccc3)C12` (stereo not given) is “inactive”; for `COc1ccnc2[nH]cc(C(=O)C(=O)N3CCN(C(=O)c4ccccc4)CC3C)c12` (stereo not given) it is “inactive”. For `C[C@@H]1O[C@@H](O[C@H]2[C@H](O)[C@@H](O)[C@H](OC[C@H]3O[C@@H](OC(=O)[C@]45CCC(C)(C)C[C@H]4C4=CCC6[C@@]7(C)C[C@@H](O)[C@H](O)[C@@](C)(CO)C7[C@H](O)C[C@@]6(C)[C@]4(C)CC5)[C@H](O)[C@@H](O)[C@@H]3O)O[C@@H]2CO)[C@H](O)[C@H](O)[C@H]1O` (stereo not given in full), the activity change, negative = cytotoxicity was 2.94% [at 11.6 µM] (inactive).

Consider `O=C(CC1CC(c2ccc(F)cc2F)=NO1)N1CCOCC1` (stereo not given), for which the Potency entry was “inactive”.

Turning to `COC(=O)C1=CO[C@@H](O[C@@H]2O[C@H](CO)[C@@H](O)[C@H](O)[C@H]2O)[C@@H]2[C@@H](C(=O)O)CC[C@H]12`, the Potency result is “inactive”. As for `C[C@@H]1O[C@@H](OC2C(CO)OC(OCC3OC(OC(=O)[C@]45CCC(C)(C)CC4C4=CCC6[C@@]7(C)CC[C@@H](O)[C@](C)(C(=O)O)C7CC[C@@]6(C)[C@]4(C)CC5)C(O)C(O)C3O)C(O)C2O)[C@H](O)[C@H](O)[C@H]1O` (stereo not given in full), the activity change, negative = cytotoxicity was 29.2% [at 11.6 µM] (inactive). Regarding `OC[C@H]1O[C@@H](OC[C@H]2O[C@@H](OCc3ccccc3)[C@H](O)[C@@H](O)[C@@H]2O)[C@H](O)[C@@H](O)[C@@H]1O`, the Potency entry is “inactive”. On to `COC1OC(O)C2(CCC3(O2)C(C)CC2OC(=O)C4(C)CCCC3(C)C24)C1O` (stereo not given), for which the Potency entry was “inactive”. On the same count and under the same terms, in the case of `C=C1C(OC(C)=O)C(=O)C2C(C)(C)C(O)CCC2(C)C1CC(OC(C)=O)/C(C)=C/COC(C)=O` (stereo not given) it was “inactive”. Consider `C/C(=C\CO)CC/C=C(\C)C(=O)O[C@@H]1O[C@H](CO)[C@@H](O)[C@H](O)[C@H]1O`, for which the Potency entry is “inactive”. In the case of `CC(=O)c1c(C)cccc1O[C@@H]1O[C@H](CO)[C@@H](O)[C@H](O)[C@H]1O`, the Potency entry is “inactive”. On the same count and under the same terms, in the case of `CC(=O)O[C@@H]1C=C2[C@H](CC[C@@]3(C)[C@@]2(O)CC[C@H]2Cc4c([nH]c5ccccc45)[C@@]23C)O[C@@H]1C(C)(C)O` it was “inactive”; in that of `C=CC1(C)CC=C2C(CCC3C(C)(C(=O)O)CCCC23C)C1` (stereo not given), “inactive”; in that of `CC(C)c1ccc2c(c1)C(=O)CC1C(C)(C(=O)O)CCCC21C` (stereo not given), “inactive”. For `CC(C)CC(=O)O[C@@H]1O[C@H](CO)[C@@H](O[C@H]2O[C@H](C)[C@@H](N[C@H]3C=C(CO)[C@@H](O[C@H]4O[C@H](CO)[C@@H](O[C@H]5O[C@H](CO)[C@@H](O[C@H]6O[C@H](CO)[C@@H](O)[C@H](O)[C@H]6O)[C@H](O)[C@H]5O)[C@H](O)[C@H]4O)[C@H](O)[C@H]3O)[C@H](O)[C@H]2O)[C@H](O)[C@H]1O`, the activity change, negative = cytotoxicity is -1.75% [at 11.6 µM] (inactive).
